Assay results as given in ChEMBL document CHEMBL1961873, “Compounds: GSK PKIS; Assays: Nanosyn kinase panel” (2012).

Assays:
[1] = target: Fibroblast growth factor receptor 4 (Homo sapiens) (UniProt P22455); conditions: at 1 µM;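 further: reported figure is the averaged percent inhibition of FGFR4, from the GSK PKIS kinase screening panel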
[2] = target: Tyrosine-protein kinase Fgr (Homo sapiens) (UniProt P09769); conditions: at 0.1 µM
[3] = target: Tyrosine-protein kinase Fgr (Homo sapiens) (UniProt P09769); conditions: at 1 µM
[4] = target: Vascular endothelial growth factor receptor 1 (Homo sapiens) (UniProt P17948); conditions: at 0.1 µM
Sequence of Vascular endothelial growth factor receptor 1 (Homo sapiens) (P17948 whole entry): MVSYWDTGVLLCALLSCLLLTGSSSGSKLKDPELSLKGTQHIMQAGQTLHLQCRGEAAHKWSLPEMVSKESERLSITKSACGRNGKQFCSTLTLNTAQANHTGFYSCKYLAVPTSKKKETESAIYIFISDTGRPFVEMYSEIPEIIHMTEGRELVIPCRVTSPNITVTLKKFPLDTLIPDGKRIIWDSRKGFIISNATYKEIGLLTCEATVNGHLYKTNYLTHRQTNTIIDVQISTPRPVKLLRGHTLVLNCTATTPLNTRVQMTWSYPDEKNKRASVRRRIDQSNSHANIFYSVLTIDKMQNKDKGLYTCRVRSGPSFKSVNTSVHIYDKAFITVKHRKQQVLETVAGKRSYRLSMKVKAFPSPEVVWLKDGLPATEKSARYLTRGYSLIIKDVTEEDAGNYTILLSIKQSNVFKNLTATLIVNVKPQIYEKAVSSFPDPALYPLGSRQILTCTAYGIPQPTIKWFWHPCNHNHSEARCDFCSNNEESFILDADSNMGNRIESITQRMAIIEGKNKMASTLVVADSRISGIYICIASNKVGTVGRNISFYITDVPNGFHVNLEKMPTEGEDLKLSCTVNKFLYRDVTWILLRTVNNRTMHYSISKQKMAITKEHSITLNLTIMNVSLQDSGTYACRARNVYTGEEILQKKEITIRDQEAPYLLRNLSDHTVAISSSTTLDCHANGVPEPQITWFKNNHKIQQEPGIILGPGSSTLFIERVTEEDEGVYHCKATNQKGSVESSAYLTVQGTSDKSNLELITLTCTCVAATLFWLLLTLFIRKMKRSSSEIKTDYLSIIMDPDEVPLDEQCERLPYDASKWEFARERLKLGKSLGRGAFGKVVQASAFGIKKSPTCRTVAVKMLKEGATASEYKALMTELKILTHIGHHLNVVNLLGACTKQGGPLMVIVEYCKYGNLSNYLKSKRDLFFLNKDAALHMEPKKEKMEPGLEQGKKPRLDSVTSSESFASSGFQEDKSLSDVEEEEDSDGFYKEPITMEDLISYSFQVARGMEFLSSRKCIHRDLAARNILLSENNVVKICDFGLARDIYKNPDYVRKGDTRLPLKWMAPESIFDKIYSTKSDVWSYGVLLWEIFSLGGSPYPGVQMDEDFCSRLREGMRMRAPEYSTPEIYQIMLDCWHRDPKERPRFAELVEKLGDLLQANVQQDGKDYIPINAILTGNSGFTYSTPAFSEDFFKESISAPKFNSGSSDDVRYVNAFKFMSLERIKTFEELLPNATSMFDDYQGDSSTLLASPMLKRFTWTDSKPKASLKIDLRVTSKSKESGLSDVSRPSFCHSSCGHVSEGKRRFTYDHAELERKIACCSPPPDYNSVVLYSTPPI

[5] = target: Vascular endothelial growth factor receptor 1 (Homo sapiens) (UniProt P17948); conditions: at 1 µM
[6] = target: Receptor-type tyrosine-protein kinase FLT3 (Homo sapiens) (UniProt P36888); conditions: at 0.1 µM
[7] = target: Receptor-type tyrosine-protein kinase FLT3 (Homo sapiens) (UniProt P36888); conditions: at 1 µM
[8] = test system: T1, Receptor-type tyrosine-protein kinase FLT3 (Homo sapiens), P36888 [D835Y]; conditions: at 0.1 µM
T1 sequence (whole entry): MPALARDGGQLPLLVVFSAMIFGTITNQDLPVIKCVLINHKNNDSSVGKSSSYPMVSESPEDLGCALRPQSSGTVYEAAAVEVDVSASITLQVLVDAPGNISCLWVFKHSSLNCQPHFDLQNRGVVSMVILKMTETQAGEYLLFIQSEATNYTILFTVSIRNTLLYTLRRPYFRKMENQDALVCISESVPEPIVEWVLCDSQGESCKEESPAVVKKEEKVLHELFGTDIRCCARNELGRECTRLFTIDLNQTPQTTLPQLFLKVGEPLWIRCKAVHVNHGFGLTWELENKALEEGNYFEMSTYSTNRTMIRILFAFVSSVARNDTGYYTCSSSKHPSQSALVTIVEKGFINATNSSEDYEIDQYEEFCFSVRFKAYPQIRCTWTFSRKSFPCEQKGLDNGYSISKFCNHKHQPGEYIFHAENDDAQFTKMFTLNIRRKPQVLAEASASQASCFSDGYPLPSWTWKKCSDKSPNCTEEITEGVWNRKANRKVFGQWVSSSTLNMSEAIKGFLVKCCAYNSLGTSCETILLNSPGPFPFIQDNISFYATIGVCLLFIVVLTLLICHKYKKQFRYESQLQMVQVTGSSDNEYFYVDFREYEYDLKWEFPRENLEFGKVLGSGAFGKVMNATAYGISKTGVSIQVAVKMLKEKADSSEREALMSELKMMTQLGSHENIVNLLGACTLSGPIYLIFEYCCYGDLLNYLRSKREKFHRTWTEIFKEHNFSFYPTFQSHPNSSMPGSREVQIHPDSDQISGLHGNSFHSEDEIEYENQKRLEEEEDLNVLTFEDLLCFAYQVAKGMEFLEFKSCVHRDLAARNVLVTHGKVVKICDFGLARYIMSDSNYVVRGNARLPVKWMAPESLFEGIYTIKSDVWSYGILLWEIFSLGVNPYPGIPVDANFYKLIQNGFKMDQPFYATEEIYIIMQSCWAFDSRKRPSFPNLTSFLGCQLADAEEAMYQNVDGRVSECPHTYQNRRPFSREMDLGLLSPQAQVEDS

[9] = target: Non-receptor tyrosine-protein kinase TYK2 (Homo sapiens) (UniProt P29597); conditions: at 1 µM;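 further: values are mean percent inhibition of TYK2 kinase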
Sequence of Non-receptor tyrosine-protein kinase TYK2 (Homo sapiens) (P29597 whole entry): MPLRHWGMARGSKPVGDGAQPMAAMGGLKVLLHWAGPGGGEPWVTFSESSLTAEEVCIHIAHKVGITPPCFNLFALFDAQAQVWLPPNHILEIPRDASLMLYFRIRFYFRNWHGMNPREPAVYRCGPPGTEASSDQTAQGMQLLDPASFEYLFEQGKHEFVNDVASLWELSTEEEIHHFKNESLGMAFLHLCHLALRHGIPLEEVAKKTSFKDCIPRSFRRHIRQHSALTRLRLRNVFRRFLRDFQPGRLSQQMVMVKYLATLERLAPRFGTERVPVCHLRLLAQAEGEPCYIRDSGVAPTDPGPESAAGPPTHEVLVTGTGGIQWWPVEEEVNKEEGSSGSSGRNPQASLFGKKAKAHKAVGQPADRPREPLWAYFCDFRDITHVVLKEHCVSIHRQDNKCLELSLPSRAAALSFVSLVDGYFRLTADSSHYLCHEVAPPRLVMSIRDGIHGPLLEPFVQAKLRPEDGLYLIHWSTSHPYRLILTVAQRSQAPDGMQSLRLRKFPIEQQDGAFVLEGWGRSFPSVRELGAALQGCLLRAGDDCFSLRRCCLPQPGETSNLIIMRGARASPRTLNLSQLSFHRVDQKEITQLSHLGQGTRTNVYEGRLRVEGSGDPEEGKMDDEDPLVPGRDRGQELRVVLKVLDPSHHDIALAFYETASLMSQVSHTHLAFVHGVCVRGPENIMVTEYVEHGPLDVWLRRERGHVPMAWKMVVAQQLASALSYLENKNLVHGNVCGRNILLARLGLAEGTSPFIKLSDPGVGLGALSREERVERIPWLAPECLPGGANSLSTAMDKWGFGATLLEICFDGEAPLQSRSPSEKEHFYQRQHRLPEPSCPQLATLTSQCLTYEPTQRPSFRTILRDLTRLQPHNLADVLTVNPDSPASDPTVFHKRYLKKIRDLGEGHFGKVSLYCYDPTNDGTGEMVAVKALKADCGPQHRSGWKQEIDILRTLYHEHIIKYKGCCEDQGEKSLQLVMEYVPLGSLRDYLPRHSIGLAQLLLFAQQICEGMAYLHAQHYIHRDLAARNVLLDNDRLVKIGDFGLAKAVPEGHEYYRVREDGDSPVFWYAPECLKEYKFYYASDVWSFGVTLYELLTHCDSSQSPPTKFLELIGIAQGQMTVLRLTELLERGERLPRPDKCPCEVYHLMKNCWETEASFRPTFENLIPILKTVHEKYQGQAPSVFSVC

[10] = target: T2, Tyrosine-protein kinase receptor TYRO3 (Homo sapiens) (UniProt Q06418); conditions: at 0.1 µM
T2 sequence (whole entry): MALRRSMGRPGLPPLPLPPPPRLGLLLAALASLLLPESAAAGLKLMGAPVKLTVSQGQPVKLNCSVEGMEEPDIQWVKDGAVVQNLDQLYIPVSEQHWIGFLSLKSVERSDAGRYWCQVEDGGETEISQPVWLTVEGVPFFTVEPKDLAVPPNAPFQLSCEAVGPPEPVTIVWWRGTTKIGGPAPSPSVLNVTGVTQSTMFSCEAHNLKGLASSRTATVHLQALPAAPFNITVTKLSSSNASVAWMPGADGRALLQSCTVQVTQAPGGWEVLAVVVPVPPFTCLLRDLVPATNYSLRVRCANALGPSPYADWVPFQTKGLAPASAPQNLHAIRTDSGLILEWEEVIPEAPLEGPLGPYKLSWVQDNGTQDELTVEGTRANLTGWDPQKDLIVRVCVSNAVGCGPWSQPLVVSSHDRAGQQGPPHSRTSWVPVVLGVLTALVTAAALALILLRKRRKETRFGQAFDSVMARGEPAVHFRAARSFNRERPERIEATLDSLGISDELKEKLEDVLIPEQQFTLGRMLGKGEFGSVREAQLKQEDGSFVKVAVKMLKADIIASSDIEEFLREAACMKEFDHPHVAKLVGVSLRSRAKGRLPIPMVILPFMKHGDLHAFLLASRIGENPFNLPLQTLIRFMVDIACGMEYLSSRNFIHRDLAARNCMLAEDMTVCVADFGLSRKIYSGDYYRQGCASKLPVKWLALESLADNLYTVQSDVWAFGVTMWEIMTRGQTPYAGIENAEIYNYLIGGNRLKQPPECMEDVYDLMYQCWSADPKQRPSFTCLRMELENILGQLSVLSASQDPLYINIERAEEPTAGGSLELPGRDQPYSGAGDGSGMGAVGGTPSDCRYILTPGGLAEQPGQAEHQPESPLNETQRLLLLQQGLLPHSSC

[11] = target: T2, Tyrosine-protein kinase receptor TYRO3 (Homo sapiens); conditions: at 1 µM
[12] = target: Tyrosine-protein kinase Yes (Homo sapiens) (UniProt P07947); conditions: at 0.1 µM
Sequence of Tyrosine-protein kinase Yes (Homo sapiens) (P07947 2-543 limits assumed): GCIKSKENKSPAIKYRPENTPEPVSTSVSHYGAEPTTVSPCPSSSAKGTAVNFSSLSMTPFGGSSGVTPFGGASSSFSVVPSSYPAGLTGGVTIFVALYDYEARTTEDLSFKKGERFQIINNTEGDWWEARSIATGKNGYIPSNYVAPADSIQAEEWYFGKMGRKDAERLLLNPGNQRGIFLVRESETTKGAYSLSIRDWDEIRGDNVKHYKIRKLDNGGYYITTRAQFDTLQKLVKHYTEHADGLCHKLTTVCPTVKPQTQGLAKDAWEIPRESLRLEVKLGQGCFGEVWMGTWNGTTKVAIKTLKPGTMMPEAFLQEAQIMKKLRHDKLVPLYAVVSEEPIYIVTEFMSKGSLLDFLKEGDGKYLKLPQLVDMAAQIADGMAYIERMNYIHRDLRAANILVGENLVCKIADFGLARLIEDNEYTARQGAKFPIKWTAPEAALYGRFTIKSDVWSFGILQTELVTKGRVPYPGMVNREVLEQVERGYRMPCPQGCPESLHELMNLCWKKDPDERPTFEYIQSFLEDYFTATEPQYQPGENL

[13] = target: Tyrosine-protein kinase Yes (Homo sapiens) (UniProt P07947); conditions: at 1 µM
[14] = target: T3, Tyrosine-protein kinase ZAP-70 (Homo sapiens) (UniProt P43403); conditions: at 1 µM
T3 sequence (whole entry): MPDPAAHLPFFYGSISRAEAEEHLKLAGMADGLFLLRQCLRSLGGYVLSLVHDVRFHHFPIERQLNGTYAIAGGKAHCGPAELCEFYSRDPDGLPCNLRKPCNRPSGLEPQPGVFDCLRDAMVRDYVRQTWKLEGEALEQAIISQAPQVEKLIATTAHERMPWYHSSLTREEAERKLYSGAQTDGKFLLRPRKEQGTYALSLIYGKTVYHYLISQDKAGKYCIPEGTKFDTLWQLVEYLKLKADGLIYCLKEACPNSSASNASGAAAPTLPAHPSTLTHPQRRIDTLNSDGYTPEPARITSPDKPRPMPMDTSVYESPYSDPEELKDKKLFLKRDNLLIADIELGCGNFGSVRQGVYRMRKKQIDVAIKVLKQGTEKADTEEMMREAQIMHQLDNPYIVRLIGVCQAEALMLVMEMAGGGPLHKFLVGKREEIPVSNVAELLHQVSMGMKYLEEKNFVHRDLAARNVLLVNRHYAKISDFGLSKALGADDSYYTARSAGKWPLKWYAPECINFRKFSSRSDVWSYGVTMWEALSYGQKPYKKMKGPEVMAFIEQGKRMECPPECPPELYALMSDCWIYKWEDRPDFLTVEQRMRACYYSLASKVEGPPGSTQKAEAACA

[15] = target: Serine/threonine-protein kinase B-raf (Homo sapiens) (UniProt P15056); conditions: at 0.1 µM
Sequence of Serine/threonine-protein kinase B-raf (Homo sapiens) (P15056 whole entry): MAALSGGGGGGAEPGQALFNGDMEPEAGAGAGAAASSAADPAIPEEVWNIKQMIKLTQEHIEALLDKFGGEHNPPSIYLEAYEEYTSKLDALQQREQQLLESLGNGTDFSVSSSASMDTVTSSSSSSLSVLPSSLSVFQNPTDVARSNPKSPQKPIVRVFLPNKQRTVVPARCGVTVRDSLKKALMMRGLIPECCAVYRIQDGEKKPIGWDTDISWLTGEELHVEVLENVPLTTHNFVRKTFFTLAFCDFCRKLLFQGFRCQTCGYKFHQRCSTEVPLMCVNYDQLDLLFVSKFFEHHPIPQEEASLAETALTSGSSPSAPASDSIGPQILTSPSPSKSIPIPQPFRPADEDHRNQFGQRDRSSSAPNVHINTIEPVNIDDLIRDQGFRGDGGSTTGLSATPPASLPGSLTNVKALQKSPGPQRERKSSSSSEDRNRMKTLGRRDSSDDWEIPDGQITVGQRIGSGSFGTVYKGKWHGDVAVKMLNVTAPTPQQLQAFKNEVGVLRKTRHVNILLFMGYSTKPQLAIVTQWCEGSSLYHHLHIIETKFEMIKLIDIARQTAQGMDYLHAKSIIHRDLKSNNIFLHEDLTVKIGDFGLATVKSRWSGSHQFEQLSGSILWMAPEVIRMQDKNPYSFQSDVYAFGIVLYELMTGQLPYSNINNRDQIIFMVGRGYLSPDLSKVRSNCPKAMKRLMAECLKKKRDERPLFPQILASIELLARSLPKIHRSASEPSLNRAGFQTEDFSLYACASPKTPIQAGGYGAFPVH

[16] = target: Serine/threonine-protein kinase B-raf (Homo sapiens) (UniProt P15056); conditions: at 1 µM
[17] = test system: Serine/threonine-protein kinase B-raf (Homo sapiens), P15056 [V600E]; conditions: at 0.1 µM
Sequence of Serine/threonine-protein kinase B-raf (Homo sapiens), P15056 [V600E] (P15056 whole entry V600E): as the sequence (P15056 whole entry) above, with V600E counted along it

[18] = test system: Serine/threonine-protein kinase B-raf (Homo sapiens), P15056 [V600E]; conditions: at 1 µM
[19] = target: RAF proto-oncogene serine/threonine-protein kinase (Homo sapiens) (UniProt P04049); conditions: at 0.1 µM;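 further: values are mean CRAF kinase inhibition from profiling of the GSK Published Kinase Inhibitor Set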
Sequence of RAF proto-oncogene serine/threonine-protein kinase (Homo sapiens) (P04049 whole entry): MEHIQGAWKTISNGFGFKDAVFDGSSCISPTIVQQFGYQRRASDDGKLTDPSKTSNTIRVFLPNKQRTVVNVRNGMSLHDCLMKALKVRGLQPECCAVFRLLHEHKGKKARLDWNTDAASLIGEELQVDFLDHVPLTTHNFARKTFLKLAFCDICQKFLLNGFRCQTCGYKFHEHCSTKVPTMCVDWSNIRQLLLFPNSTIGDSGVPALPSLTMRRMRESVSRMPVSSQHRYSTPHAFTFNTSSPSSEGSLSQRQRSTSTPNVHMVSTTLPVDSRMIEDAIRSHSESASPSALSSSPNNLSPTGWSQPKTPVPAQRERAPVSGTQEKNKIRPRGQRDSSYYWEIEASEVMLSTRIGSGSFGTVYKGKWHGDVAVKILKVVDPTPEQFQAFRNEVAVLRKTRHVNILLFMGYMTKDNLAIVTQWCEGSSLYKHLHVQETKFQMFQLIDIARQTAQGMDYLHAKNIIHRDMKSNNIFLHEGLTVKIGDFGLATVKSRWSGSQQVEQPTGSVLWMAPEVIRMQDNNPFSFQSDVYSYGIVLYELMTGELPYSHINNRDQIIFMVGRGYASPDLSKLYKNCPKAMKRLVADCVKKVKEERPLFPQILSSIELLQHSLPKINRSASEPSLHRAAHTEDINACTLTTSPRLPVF

[20] = target: T3, Tyrosine-protein kinase ZAP-70 (Homo sapiens); conditions: at 0.1 µM

Sequence of Tyrosine-protein kinase Fgr (Homo sapiens) (P09769 2-529 limits assumed): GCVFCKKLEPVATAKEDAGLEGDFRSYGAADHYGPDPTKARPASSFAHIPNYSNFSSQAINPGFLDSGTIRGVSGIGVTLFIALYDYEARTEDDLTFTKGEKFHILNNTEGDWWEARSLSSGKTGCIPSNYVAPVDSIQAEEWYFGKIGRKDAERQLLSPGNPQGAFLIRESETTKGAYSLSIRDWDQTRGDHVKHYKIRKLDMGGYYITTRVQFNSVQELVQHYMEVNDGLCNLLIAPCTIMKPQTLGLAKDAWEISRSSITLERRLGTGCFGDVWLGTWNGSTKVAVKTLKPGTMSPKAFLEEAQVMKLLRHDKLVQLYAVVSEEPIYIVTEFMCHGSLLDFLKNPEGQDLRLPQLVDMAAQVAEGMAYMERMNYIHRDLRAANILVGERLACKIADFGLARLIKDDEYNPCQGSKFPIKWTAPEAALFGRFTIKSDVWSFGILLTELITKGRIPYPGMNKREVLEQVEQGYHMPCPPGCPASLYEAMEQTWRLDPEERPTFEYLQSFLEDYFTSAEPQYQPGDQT

| SMILES | inhibition [1] [%] | inhibition [2] [%] | inhibition [3] [%] | inhibition [4] [%] | inhibition [5] [%] | inhibition [6] [%] | inhibition [7] [%] | inhibition [8] [%] | inhibition [9] [%] | inhibition [10] [%] | inhibition [11] [%] | inhibition [12] [%] | inhibition [13] [%] | inhibition [14] [%] | inhibition [15] [%] | inhibition [16] [%] | inhibition [17] [%] | inhibition [18] [%] | inhibition [19] [%] | inhibition [20] [%] |
| --- | --- | --- | --- | --- | --- | --- | --- | --- | --- | --- | --- | --- | --- | --- | --- | --- | --- | --- | --- | --- |
| NCc1ccc(-n2c(-c3nonc3N)nc3cnccc32)cc1 | 0.49 | 1.73 | 3.12 | 1.08 | 1.4 | 1.23 | 3.45 | -4.05 | -2.73 | 1.87 | 3.1 | 0.26 | 3.43 | 6.32 | 7.22 | 9.93 | 8.7 | 8.53 | 8.42 |  |
| COc1ccc(C2=C(N3CCc4ccccc43)C(=O)NC2=O)cc1 | 1.06 | 5.11 | 3.99 | 1.27 | 2.89 | 3.27 | 2.59 | 5.76 | -5.5 | 4.63 | 3.41 | 4.87 | 5.12 | -0.45 | 5.73 | 7.39 | 6.3 | 4.71 | -3.24 | 3.72 |
| COc1cc2ncn(-c3cc(OCc4cccs4)c(C(N)=O)s3)c2cc1OC | 1.23 | 11.1 | 13.7 | 2.16 | 10.3 | 0.99 | 4.24 | -6.36 | 0.53 | 2.86 | 8.04 | 4.84 | 21.2 | 3.04 | 1.7 | 0.38 | 2.45 | 0.77 | 1.73 | -0.46 |
| Fc1ccc(-c2ncn(C3CCNCC3)c2-c2ccnc(Oc3ccc4c(c3)OCO4)n2)cc1 | 0.91 | 3.23 | 7.38 | 0.92 | 2.35 | 4.05 | 7.47 | -0.87 | -3.97 | 1.93 | 3.42 | 3.41 | 3.52 | -6.92 | 7.39 | 12.7 | 6.25 | 8.22 | 1.31 | 0.26 |
| O=C1Nc2ccc(I)cc2C1=Cc1cc(Br)c(O)c(Br)c1 | 5.57 | 0.14 | 3.52 | -0.02 | -1.49 | 2.03 | 5.54 | -4.08 | -0.2 | 2.41 | 3.68 | 2.36 | 4.8 | 5.52 | 6.02 | 15 | 4.33 |  | 8.31 | 3.85 |
| CCc1cccc(CC)c1/C=C/c1cncc(C(=O)NC)c1 | 0.35 | 3.25 | 11.7 | 4.96 | 2.13 | 2.07 | 4.49 | 2.46 | -3.91 | 1.2 | 2.78 | 3.04 | -1.48 | 0.77 | 3.23 | 2.6 | 2.71 | 2.87 | 5.4 | 0.45 |
| N#Cc1ccc(Oc2nccc(-c3c(-c4ccc(F)cc4)ncn3C3CCNCC3)n2)cc1 | -0.84 | 3.69 | 6.62 | -0.44 | -0.67 | -0.97 | 3.98 | -7.02 | -0.38 | 2.69 | 3.55 | 3.38 | 3.87 | 1.9 | 6.93 | 6.24 | 4.98 | 4.44 | -1.66 | -0.57 |
